Results filed as inconclusive are left out. Values without a mark were called inactive. Activity calls are given as the source filed them. Calls come from the whole dose curve; as a rule, active = well fitted activation curve with a large enough effect; inconclusive = small, poorly fitted or top-dose-only effect; inactive = no such curve, though single readings can be large or run the other way.
Assay: qHTS assay for re-activators of p53 using a Luc reporter: Hit Validation with no p53 Expressed; for activity change, positive = activation: 0% is about no effect
Details: p53-null cells, luciferase reporter counter-screen; series mostly up to 46.1 µM; activity change, positive = activation: at the top concentration
Method in brief: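 Counter-screen of primary hits in a cell line not transfected with p53, in Opti-MEM with 10% FBS; compounds at several concentrations (10 mM stock, 1:5; top 46.1 µM in well), 24 h at 37 deg C, 5% CO2. Luminescence read after 10 min with Amplite reagent.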
Potency is the fitted concentration of half-maximal effect.

| SMILES | activity change, positive = activation | Potency |
| --- | --- | --- |
| COc1ccnc(CSC(N)=Nc2ccccc2OC)c1 | -41.7% | – |
| CNC(=S)N/N=C/c1cc(Br)cc(Br)c1O | -14.3% | – |
| Cc1cc(NC(c2cccnc2)c2ccc3cccnc3c2O)no1 (centres undefined) | 42.9% | – |
| O=c1c2ccccc2oc2ccc(-c3ccc4cc[nH]c4c3)cc12 | 42.2% | – |
| Nc1cccc(-c2nc3ccc(C(=O)c4ccccc4)cc3[nH]2)c1 | -22.3% | – |
| CCCCc1ccc(NC(=S)Nc2ccc(Nc3ccc(OC)cc3)cc2)cc1 | 11.1% | – |
| Cc1ccccc1S(=O)(=O)Nc1nc2ccccc2nc1N1CCc2ccccc2C1 | 50.8% | – |
| COc1cccc(/C=C2\Oc3ccc(O)cc3C2=O)c1O | -7.69% | – |
| Cc1cc(C(=O)COc2ncnc3sccc23)c(C)n1C1CC1 | -19.7% | – |
| CCOC(=S)SCC(=O)Nc1nc(-c2ccc(Br)cc2)cs1 | 25.1% | – |
| Cc1ccccc1-c1noc(N)c1C#N | -35.5% | – |
| O=C(NNC1=C(C(=O)C(F)(F)F)CCC1)c1cccc(O)c1 | -60.1% | – |
| COc1ccc(C2SCCN2C(=S)Nc2ccc(Cl)cc2)cc1 (centres undefined) | -24.4% | – |
| CCC(C)C(=O)N1CCc2cc(-c3csc(N)n3)ccc21 (centres undefined) | 31.1% | – |
| Cc1cc(CC(C)C)n(-c2nc3ccccc3c(=O)n2OCC(N)=O)n1 | -1.66% | – |
| CCOC(=O)c1c(C)[nH]c(C(=O)CSc2ccccc2)c1C | 14.4% | – |
| N#CC(Cc1ccccc1)(Cc1ccccc1)C(=O)NN | – | 29.1 µM (active) |
| O=C(Nc1cccc(N=Cc2cc(Cl)cc(Br)c2O)c1)c1ccco1 | -26% | – |
| Cc1ccc2nc(-c3ccc(NC(=O)COC(=O)c4ccc(Br)o4)cc3)sc2c1 | -74.3% | – |
| COc1ccc([N+](=O)[O-])cc1NC(=O)C1CCCCC1C(=O)O (centres undefined) | -7.45% | – |

| SMILES | activity change, positive = activation | Potency |
| --- | --- | --- |
| CCOc1ccc(OCc2cccc(C(=O)N3CCCC3)c2)cc1 | 0.911% | – |
| O=C(NNC(=O)c1cccnc1SCc1cccc([N+](=O)[O-])c1)c1ccccn1 | -3.99% | – |
| C/C(=N\NS(=O)(=O)c1ccc(Cl)cc1)c1ccc(NC(=O)c2ccco2)cc1 | -9.33% | – |
| CCOc1ccc(OCCSc2nc3ccccc3n2CC(=O)O)cc1 | -31% | – |
| Oc1ccccc1-c1cc(-c2ccccc2)n[nH]1 | 60.7% | – |
| CCc1ccc(-n2cc(-c3ccc([N+](=O)[O-])cc3)[nH]c2=S)cc1 | 56.6% | – |
| Cc1cccc(NC(=O)c2cnc3ccccn3c2=O)c1 | 12.2% | – |
| Cc1cc(NC(=O)c2ccc3c(c2)OCCO3)no1 | -8.07% | – |
| O=C(NNC(=O)C1CCCO1)c1ccccc1Cl (centres undefined) | -10.1% | – |
| CN1C(=O)C2(OCC(CO)([N+](=O)[O-])CO2)c2ccccc21 (centres undefined) | -34.5% | – |
| Nc1c(C(=O)c2ccc(Cl)cc2)oc2ccccc12 | -3.51% | – |
| CN(C(=O)NC(=O)C1=C(N2CCOCC2)/C(=C/c2ccccc2)CC1)S(C)(=O)=O | 93.6% | – |
| CN(C)c1ccc(/C=N/Nc2nncc3ccccc23)cc1 | 59.1% | – |
| Cc1ccc(NC(=S)NCC2CCCO2)c(OC(F)F)c1 (centres undefined) | -4.01% | – |
| CCOC(=O)N1CCN(S(=O)(=O)c2ccc(C(=O)NNc3nc4c(C)cc(C)cc4s3)cc2)CC1 | -36.5% | – |
| COc1ccc(-c2nc(-c3ccc(NC(=O)c4ccncc4)cc3)no2)cc1OC | -26.6% | – |
| Cc1ccsc1/C=N/Nc1nc2ccccc2[nH]1 | 50.1% | – |
| c1ccc2sc(-c3ccc4c(c3)OCO4)nc2c1 | -24.1% | – |
| COc1ccc(C(C)(C)C)cc1NC(=O)Nc1ccc2c(c1)OCO2 | 29.8% | – |
